For 88 compounds, activity change results are on record in PubChem BioAssay AID743279 (National Center for Advancing Translational Sciences (NCATS), 2014).

Molecules are shown by their SMILES. In all, about 360,000 compounds went through this assay and about 17,000 (4.7%) were called active. Not shown: some 5% with an inconclusive outcome. Cut-off read from the data, not from the text of the source: active = activity change below about -50%; inconclusive = mostly about -30% to -49%; inactive = weaker than that. What follows is part of a selection rich in actives, with near analogues and random picks from the rest.
% is set by controls: 0 for no effect and ±100 for the full control effect.

This assay can be described thus: qHTS for Inhibitors of Inflammasome Signaling: IL-1-beta AlphaLISA Primary Screen. As to conditions: THP-1 LPS/ATP IL-1B secretion, 16 h; at 57.5 µM, stronger effect = lower value. An outline of the steps: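 Secreted IL-1B measured by AlphaLISA bead assay after 16 h compound exposure of THP-1 cells; compounds (final up to 57.5 uM) added 1 h before LPS (250 ng/mL) and ATP (1.25 mM) stimulation; lower signal means less secretion.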
For orientation: Quantitative high-throughput screening tests each substance at several concentrations.
`COc1ccccc1C(=O)NC(CCSC)C(=O)N1CCN(C/C=C/c2ccccc2)CC1` (stereo not drawn): the activity change was -8.53% (inactive). Consider `CC(c1ccccn1)N(CCN(C)C)C(=S)Nc1ccccc1F` (stereo not drawn), for which the activity change was 0% (inactive). In the case of `Cn1c(=O)n(C)c2cc(/C=N/NC(=O)c3cccc(Br)c3)ccc21`, the activity change was -10.6% (inactive). Then `COc1ccc(C(C#N)=C2C=CC(=NO)c3ccccc32)cc1`, with -24.6% (inactive); and `O=c1[nH]c2c(c(=O)n1-c1ccccc1)CCO2`, with 0% (inactive). Then `Cn1cnnc1SCC(=O)Nc1ccc(N2CCOCC2)cc1`, with 19.7% (inactive); and `CN(CCc1ccccc1)C(=O)c1cccc(NC(=O)Cc2cccc(NC(=O)C3CCCN(C(=O)CCc4ccccc4)C3)c2)c1` (stereo not drawn), with -21.4% (inactive); and `CC[C@@]12C(=O)N(c3ccccc3)C(=O)N1[C@H](c1ccc(Br)cc1)[C@@H]1C(=O)N(C(C)(C)C)C(=O)[C@@H]12`, with 12% (inactive). Then `COC(=O)C[C@H]1C=C[C@H](NC(=O)c2ccc(F)cc2)[C@@H](CO)O1`, with -9.5% (inactive); and `O=[N+]([O-])c1ccc(C=Nc2ccc(Cl)cc2Cl)s1`, with -106% (active).

For the compound `COCCCNC(=O)/C(C#N)=C/c1c(N2CCCCCC2)nc2ccccn2c1=O`, the activity change was -20.1% (inactive).

`CC1=C(N2CCN(c3ncccn3)CC2)CCC1=O`: the activity change was 8.92% (inactive). Regarding `CCOC(=O)Cc1csc(NC(=O)CSc2ccc(Br)cc2)n1`, the activity change is 35.1% (inactive). Then `COc1cccc(/C=N/Nc2cc(C)nc(-c3ccccc3O)n2)c1O`, with -99.4% (active); and `Cc1cccc(NC(=O)Nc2ccc3c(c2)OCO3)n1`, with -14.3% (inactive). As for `CNC(=O)C1CN(C(=O)c2cccc(S(=O)(=O)N3CCc4ccccc43)c2)c2ccccc2O1` (stereo not drawn), the activity change was 31.5% (inactive).

On to `COc1ccc(CS(=O)/C(Cl)=C(/Cl)C(=O)Nc2ccc(OC)nc2)cc1` (stereo not drawn), for which the activity change is -105% (active). Then `N/C(=N\OC(=O)Cc1ccc([N+](=O)[O-])cc1)c1ccccn1`, with -21.1% (inactive); and `O=C(COC(=O)Cn1cnc2ccccc2c1=O)NCc1ccccc1Cl`, with 12.2% (inactive). Take `COc1cccc(C(=O)NNC(=O)/C=C/c2ccccc2)c1`: the activity change was 12.5% (inactive).

With `CC1CCCC(C)N1C(=O)CN1CCN(c2nc(-c3ccc(F)cc3)cs2)CC1` (stereo not drawn), the activity change is -52.3% (active). Then `CCC/C(C)=N\Nc1nc2c(c(=O)n(C)c(=O)n2C)n1C`, with 6.47% (inactive); and `CCc1ccc(NC(=O)CN2C(=O)COc3ccc(S(=O)(=O)N4CCCC4)cc32)cc1`, with -54.9% (active); and `Cc1ccc(C)c(OCCC(=O)OCC(=O)N2CCN(c3ccccc3)CC2)c1`, with -2.33% (inactive). Then `Oc1c(CN2CCOCC2)ccc(CN2CCOCC2)c1O`, with 14.4% (inactive). For the compound `O=C(Nc1ccc(S(=O)(=O)N2CCCCCC2)cc1)c1c(F)cccc1F`, the activity change was -9.91% (inactive). For `Cc1cc(C)nc(NNC2=CC(=O)CC(C)(C)C2)n1`, the activity change is 31.9% (inactive).

Turning to `COc1ccc(CSc2nnnn2-c2ccc(O)cc2)cc1F`, the activity change is -64.2% (active).

Turning to `Cc1ccc(-n2c(SCC(=O)N3c4ccccc4Sc4ccccc43)nnc2-c2ccncc2)cc1`, the activity change was -10.1% (inactive). In the case of `CC1(C(=O)NCc2ccccc2)CSCC(=O)N1CCCn1ccnc1` (stereo not drawn), the activity change was -3.98% (inactive). As to `CCCCNC(=O)CN1C(=O)NC(Cc2ccccc2)(Cc2ccccc2)C1=O`, the activity change is 4.67% (inactive). Then `CN(C)c1ccc(/C=N/NC(=O)C(O)c2ccc(Br)cc2)cc1` (stereo not drawn), with -3.94% (inactive); and `ClC1(Cl)CC1CSc1ncn[nH]1` (stereo not drawn), with -1.77% (inactive). Then `Cc1n[nH]c(=O)c2c(NC(=O)CSc3ccccc3F)oc(C)c12`, with -0.579% (inactive); and `O=P(O)(CP(=O)(c1ccccc1)c1ccccc1)c1ccccc1O`, with -5.18% (inactive).

Consider `Cc1cc(C)cc(C(=O)N2CCN=C2SCc2ccc([N+](=O)[O-])cc2)c1`, for which the activity change is 7.28% (inactive).

For `Clc1cccc(N=C2NN=C(c3ccc4c(c3)OCCO4)CS2)c1`, the activity change is -71.7% (active). Then `COC(=O)[C@]12CCCCC=C1N(Cc1ccc3c(c1)OCO3)C(=O)[C@H](CC(=O)N1CCOCC1)C2`, with -18.3% (inactive); and `CC1(C(=O)NCc2ccc3c(c2)OCO3)CCN1C(=O)Cc1cccs1` (stereo not drawn), with -5.2% (inactive); and `CCOC(=O)C(C(=O)OCC)C(C#N)c1ccccc1` (stereo not drawn), with -20.8% (inactive).

With `COc1ccc(CN2C(=O)C(CC(=O)NCCN3CCOCC3)CC(C(=O)N(C(C)C)C(C)C)=C2C)cc1` (stereo not drawn), the activity change was 15.9% (inactive). On to `C[C@@]12C(=O)N(c3cccc(Br)c3)C(=O)N1[C@H](c1ccc(Cl)cc1)[C@@H]1C(=O)N(C3CCCCC3)C(=O)[C@@H]12`, for which the activity change was -60.3% (active). `CSc1ncnc2c1ncn2CCCNCc1cccs1`: the activity change was 19.3% (inactive). `COC(=O)[C@]12CCCCC=C1N(Cc1ccco1)C(=O)[C@H](CC(=O)NCCCCc1ccccc1)C2`: the activity change was 4% (inactive). Then `CCCCCOc1ccc(/C=C/C(=O)NCCc2nc3ccccc3[nH]2)cc1OC`, with -2.9% (inactive); and `CC(C)(C)c1ccc(C(=O)NNC(=O)Cc2ccccc2)cc1`, with 0.0784% (inactive). As for `COc1cccc(C(NC(C)=O)c2nc(-c3cnc4ccccc4c3)cs2)c1` (stereo not drawn), the activity change is -1.76% (inactive). Regarding `COc1cc(C(O)c2nc(-c3cccc(C(=O)O)c3)cs2)ccc1F` (stereo not drawn), the activity change was 1.15% (inactive). Then `COc1ccc(-c2csc(Nc3ccc(O)cc3)n2)cc1`, with -79.3% (active); and `COc1ccccc1Cc1c(-c2ccc(Cl)cc2)nc2c3ccccc3ccn12`, with 4.19% (inactive); and `Nc1nc(NCc2ccccc2)n(-c2ccccc2)n1`, with 4.19% (inactive).

For `Cc1cc(Br)ccc1NC(=S)NC1CCCC1`, the activity change is 0.7% (inactive). On to `Cc1cn([C@H]2C[C@H](O)[C@@H](/C=C/C(=O)NCCCc3ccccc3)O2)c(=O)[nH]c1=O`, for which the activity change is -16.4% (inactive). On to `CN1CCN(C(=O)c2ccc(NC(=O)c3ccc(Br)o3)cc2)CC1`, for which the activity change is 4.78% (inactive).

On to `CCc1nc2c(OCc3ccc(C(=O)OC)cc3)cccn2c1N(C)C(=O)C(C)C`, for which the activity change was -12% (inactive).

For `COc1ccc(C2SCCN2S(=O)(=O)c2ccccc2)cc1OC` (stereo not drawn), the activity change was -9.4% (inactive). As to `CCCCCc1ccc(-c2cn(Cc3ccc4ccccc4c3)nn2)cc1`, the activity change is -1.04% (inactive). With `N#Cc1c(-c2ccc(F)cc2)nc(-c2ccccc2)[nH]c1=O`, the activity change was 8.84% (inactive). Take `COc1ccc(Oc2c(Cl)cnn(-c3ccccc3)c2=O)cc1`: the activity change is -118% (active).

`Cc1ccc(CNC(=O)Nc2nnc([C@H]3C[C@H](O)[C@@H](CO)O3)s2)cc1`: the activity change is 3.84% (inactive). Take `Cn1c(=O)c2c(nc(SCC(=O)Nc3ccccc3N3CCCCC3)n2C)n(C)c1=O`: the activity change was -57.3% (active). Consider `C[C@]12CCC(=O)C=C1C=CC1C2CC[C@@]2(C)C1CC[C@@]21CCC(=O)O1` (stereo partly drawn), for which the activity change is -21.4% (inactive).

Regarding `CSc1nc(-c2ccccc2)nc(C(Cl)Cl)n1`, the activity change was -99.1% (active). In the case of `Cc1ccc(S(=O)(=O)N2C[C@]3(O)C[C@@H]4C(=O)N(c5ccccc5)C(=O)[C@@H]4C[C@]3(OC(=O)NC3CC3)C2)cc1`, the activity change was -19.7% (inactive). Then `S=C(NCCCc1ccccc1)Nc1ccc(Br)cc1`, with -85.8% (active).

Turning to `COC(=O)COc1ccc(S(=O)(=O)N2CCOCC2)cc1`, the activity change was -50.5% (active). Then `O=C(COc1ccccc1Cl)Nn1cnnc1`, with 26.3% (inactive); and `CSc1ncnc2c1ncn2CCCNCC1CCCCC1`, with 16.5% (inactive); and `CC(C)=C1SC(N2CCN(c3ccc(C)c(Cl)c3)CC2)=NC1=O`, with 25.2% (inactive).

For the compound `Cc1cc(C)c2cc(C#N)c(N3CCNCC3)nc2c1`, the activity change is -29.2% (inactive).

Consider `O=C1NC[C@H](CCCCN2C[C@H](Cc3ccccc3)N(Cc3ccccc3)C(=O)C2=O)N(CCc2ccc(O)cc2)C1=O`, for which the activity change was 0% (inactive). Then `Cc1ccc(CS(=O)Cc2ccc(C(=O)N3CCOCC3)o2)cc1` (stereo not drawn), with 41.9% (inactive). `COc1ccc(-n2c(Cc3cccn3C)nnc2SCC(=O)Nc2cc(C)cc(C)c2)cc1`: the activity change was -24.7% (inactive). With `COC(=O)N/N=C/c1cn(CCCOc2ccc(C)cc2)c2ccccc12`, the activity change was -91% (active). Then `Cc1ccccc1-c1nc(NC(C)C)nc2cc(-c3ccccc3)sc12`, with 19.3% (inactive). Turning to `COc1ccc(CNC(=O)C2CCN(C(=O)c3ccccc3)CC2)cc1`, the activity change was 0% (inactive). Then `CCOC(=O)c1cccc(NC(=O)c2ccc(F)cc2F)c1`, with 13.7% (inactive); and `CCOc1ccc(OCc2ccc(C(=O)Nc3cccc(C)n3)o2)cc1`, with -69% (active). Then `Cc1cccc(C)c1NC(=O)C(c1ccc(C(F)(F)F)cc1)n1c(=O)c(-c2ccco2)nc2ccccc21` (stereo not drawn), with -1.25% (inactive); and `CCC(=O)OCc1c(C(F)(F)F)nn(C)c1Oc1cccc(C(F)(F)F)c1`, with 2.89% (inactive); and `O=C(Nc1ccccc1)C1CC(=O)n2c(nc3ccccc32)N1` (stereo not drawn), with -5.02% (inactive). For `Cc1cc(NC(=O)c2cc3ccccc3o2)no1`, the activity change is 45.3% (inactive). `CCC(=O)N1CCCC1(C)C(=O)Nc1ccc2c(c1)CCN2C(C)=O` (stereo not drawn): the activity change is -2.74% (inactive). Take `CC(=O)Nc1cc(-c2ccccc2F)cn2c(-c3cccc(C(F)(F)F)c3)cnc12`: the activity change is -13.7% (inactive). For the compound `COc1ccc(C(=O)C(OP(=O)(OC)OC)c2ccccc2OC)cc1` (stereo not drawn), the activity change was 0% (inactive). Then `CC1Cc2nc(SCC(=O)Nc3ccccc3F)n(C)c(=O)c2S1` (stereo not drawn), with 11.4% (inactive). Then `O=[N+]([O-])c1ccccc1S(=O)(=O)Nc1cccc2cccnc12`, with -99.8% (active); and `COc1ccc(NS(=O)(=O)c2ccc(NC(=S)NC(=O)/C=C/c3ccc(C)cc3)cc2)nn1`, with -26.8% (inactive).
